In PubChem BioAssay AID720582 (The Scripps Research Institute Molecular Screening Center, 2013) one finds inhibition data, which are given here for 52 molecules.

As usually defined, the inhibition is the drop in the measured response relative to a control, in per cent.

Screen size: about 370,000 compounds; about 2,300 (0.62%) were called active. Many of the other results were omitted from the sample, so actives are more common in it than they were. Unmarked numbers belong to inactive results.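 Rule for the calls: active = inhibition above a per-campaign cutoff equal to the mean of compounds falling between control-based bounds plus 3 SD (cut at about 20% in these data); inactive = the rest.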

This assay deals with Disintegrin and metalloproteinase domain-containing protein 10 (Homo sapiens) (UniProt O14672). The assay can be described thus: blockers of ADAM10 peptide cleavage – biochemical, QFRET, HTS, primary screen (AID 720582).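 Note: 0% = DMSO wells while the 100% control is not disclosed.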 The note with it: recombinant ADAM10, EDANS/DABCYL FRET peptide cleavage, 3 h; at 7 µM; active compounds read high.
Sequence of Disintegrin and metalloproteinase domain-containing protein 10 (Homo sapiens) (O14672 214-748 limits assumed): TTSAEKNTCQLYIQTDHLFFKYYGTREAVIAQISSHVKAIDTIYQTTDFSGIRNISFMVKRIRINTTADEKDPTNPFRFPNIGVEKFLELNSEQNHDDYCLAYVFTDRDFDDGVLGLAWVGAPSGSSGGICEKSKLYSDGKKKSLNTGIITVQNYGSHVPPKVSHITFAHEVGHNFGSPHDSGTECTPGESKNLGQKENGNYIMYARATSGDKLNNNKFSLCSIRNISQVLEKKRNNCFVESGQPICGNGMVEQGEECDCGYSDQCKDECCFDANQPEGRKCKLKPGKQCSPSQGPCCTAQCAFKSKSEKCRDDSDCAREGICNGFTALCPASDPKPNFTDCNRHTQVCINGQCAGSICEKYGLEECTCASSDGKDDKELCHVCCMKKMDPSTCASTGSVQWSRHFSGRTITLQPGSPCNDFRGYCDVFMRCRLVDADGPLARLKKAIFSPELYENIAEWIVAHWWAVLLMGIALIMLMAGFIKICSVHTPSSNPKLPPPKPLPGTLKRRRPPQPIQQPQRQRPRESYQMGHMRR
Regarding `CCN(C(=O)[C@@H](C1CC1)[C@@H](O)c1ccc2ccccc2c1)c1ccccc1`, the inhibition was 7.43%.

As for `COc1cc(/C=N/O)cc(Br)c1OS(=O)(=O)c1ccc(C)cc1`, the inhibition was 21.9% (active).

As to `Cc1ccc(S(=O)(=O)N2CCC(N3CCCCCC3)CC2)cc1`, the inhibition was 3.62%. For `CN(C)S(=O)(=O)c1cccc(NC(=O)COC(=O)C2(c3ccccc3F)CCCC2)c1`, the inhibition was 27.6% (active).

For `N#Cc1nc(COc2ccc(-c3ccccc3)cc2)oc1NCc1cccnc1`, the inhibition is 23.1% (active). As for `O=C(C1CCN(S(=O)(=O)c2ccccc2)CC1)N1CCN(C2CCCCC2)CC1`, the inhibition is -10.1%. As for `O=C(CNC(=O)c1ccc(Cl)cc1Cl)NCC(=O)Nc1ccccc1N1CCOCC1`, the inhibition is 83.6% (active).

Consider `COc1ccccc1OCCOc1ccc(/C=C2\C(=N)N3N=C(C)SC3=NC2=O)cc1`, for which the inhibition was -72.1%. On to `COc1ccc(C(=O)OCCN2CCN(C3CN(Cc4cn(Cc5ccccc5F)nn4)S(=O)(=O)C3)CC2)cc1OC` (configuration not stated), for which the inhibition was -2.27%. Take `CC(C)Oc1cc(F)ccc1-c1cc(C(=O)Nc2cccc(Cl)c2)[nH]n1`: the inhibition is 22.1% (active). As to `O=S1(=O)c2ccc(Br)cc2OC[C@H](Cc2ccccc2)N1Cc1cn(Cc2ccccc2)nn1`, the inhibition was -9.49%.

As to `CCn1c(CNc2ccc(OC)cc2)nnc1SCC(=O)c1ccc(OC)cc1`, the inhibition is -4.28%. As for `COc1ccc(NS(=O)(=O)c2ccc(C)c(C(=O)NNC(=O)c3csc(N4CCOCC4)n3)c2)cc1`, the figure is 26% (active).

For the molecule `COc1cc(NS(=O)(=O)c2ccc(NC(=S)NC(=O)c3ccccc3)cc2)nc(OC)n1`, the inhibition was 6.57%. The value for `Cc1ccc(C)c(NS(=O)(=O)c2ccc(OCC(=O)NCc3cccnc3)cc2)c1` was 5.13%; that for `COc1ccc(C(=O)NNC(=S)NC(=O)c2ccccc2)cc1` was 24% (active). With `Cc1cccc(N2C(=O)N3[C@H](c4ccc(F)cc4)[C@@H]4C(=O)N(C5CCCCC5)C(=O)[C@@H]4[C@]3(Cc3ccccc3)C2=O)c1`, the inhibition is 5.39%. Consider `CC(C)(C)c1ccc(CSc2nnc(-c3cccs3)o2)cc1`, for which the inhibition was -4.29%. `CCOC(=O)[C@@]12CN(C(=O)OC(C)(C)C)CC=C1N(Cc1ccc(OC)cc1)C(=O)[C@H]2CC(=O)NCc1ccc(OC)c(OC)c1`: the inhibition was 1.76%. For the molecule `O=C(CSc1nc2ccccc2o1)N/N=C/c1ccccc1C(=O)O`, the inhibition was 5.59%. `Cc1ccc(NS(=O)(=O)c2ccc(C)c(NC(=O)COc3ccc4ccccc4c3)c2)c(C)c1`: the inhibition is 21.2% (active). The value for `O=C(c1ccccc1)c1ccc(-c2ccccc2C(=O)NC2CCCCN(Cc3ccc(Cl)cc3)C2=O)cc1` (configuration not stated) was 0.76%. Consider `COC(=O)C1=C(C)N(C)C(C)=C(C(=O)OC)C1c1cccc(Br)c1`, for which the inhibition is 1.25%. For `O=C(NCCCc1ccccc1)[C@H](Cc1ccccc1)NC1(C(=O)NCCc2c[nH]c3ccccc23)CCC1`, the inhibition is 10.8%.

`COc1cc(/C=C2/SC(=S)N(Cc3ccccc3)C2=O)cc(OC)c1O`: the inhibition was 20.6% (active).

In the case of `CSc1ccc(C#N)cc1NC(=O)c1ccc(Cl)cc1`, the inhibition was 7.58%.

Take `O=C1C(=O)N(Cc2ccc(-c3ccsc3)cc2)c2ccc(OC(F)(F)F)cc21`: the inhibition is 3.17%. As for `C=CCn1c(N)cc(=O)nc1SCC(=O)Nc1cccc2ccccc12`, the inhibition was -27%.

On to `CCC1(C)Cc2c(sc3nnn(CC(=O)Nc4ccc(Cl)cc4)c(=O)c23)CO1` (configuration not stated), for which the inhibition was 20.1% (active). As for `CC1CCCC(C)N1C(=O)CN1CCN(c2nc(-c3ccc(F)cc3)cs2)CC1` (configuration not stated), the figure is 1.47%; as for `N#C/C(=C\c1cccnc1)C(=O)Nc1ccc(SC(F)F)cc1`, 9.34%. As for `O=C1CC[C@@]23CCCN2C(=O)CCC[C@H]3[C@H]1Cc1ccccc1`, the figure is -4.62%. As for `COc1cccc(N2CCN(CC(=O)N(C)Cc3ccc(F)cc3)CC2)c1`, the inhibition was -2.14%. Consider `CCOc1ccc(Oc2c(Cl)cnn(-c3ccc(C)cc3)c2=O)cc1`, for which the inhibition is 0.21%.

On to `CC(C)CNC(=O)OCc1cn(Cc2ccc(F)cc2)nn1`, for which the inhibition was 2.74%. Take `Cc1ccc(-n2c(SCC(=O)Nc3cccc4ccccc34)nnc2-c2ccccn2)cc1`: the inhibition was -6.55%. For `O=C(CSc1nnc(-c2ccccn2)n1-c1ccc(Cl)cc1)Nc1ccccc1-c1ccccc1`, the inhibition is 1.01%. Take `O=C(Cc1ccc(Cl)c(Cl)c1)Nc1ccc(SC(F)F)cc1`: the inhibition is 24.6% (active). With `CNC(=S)N/N=C/c1ccc(OCc2ccccc2)c(Br)c1`, the inhibition was -17%. `O=C(CCNS(=O)(=O)c1ccccc1C(F)(F)F)NCc1ccc2c(c1)OCO2`: the inhibition was 4.73%. As for `C[C@@H]1CN([C@@H](C)CO)C(=O)c2cccc(NC(=O)Nc3cccc4ccccc34)c2O[C@H]1CN(C)S(=O)(=O)c1ccccc1F`, the figure is -24.8%. As for `C=CCN(Cc1ccc2c(c1)OCO2)C(C#CC1CC1)C(C)(C)C` (configuration not stated), the inhibition is -9.94%. Take `CSc1nccc(NC(=O)c2ccc(C(C)(C)C)cc2)n1`: the inhibition is 10.6%.

As for `Fc1ccc2nc(COCc3nc4ccc(F)cc4[nH]3)[nH]c2c1`, the inhibition is 2.8%.

For `COC[C@@H]1CCCN1c1ccc2c(c1)O[C@H](C)CCN(C1CC1)S2(=O)=O`, the inhibition is -3.66%. For `CCCC1CCC2(CCCN2CCOC(=O)NCc2ccccc2)CC1` (configuration not stated), the inhibition was -8.67%. Turning to `N[C@@H](Cc1ccccc1)C(=O)N1CCC[C@@H]1C(=O)N1CCC2CCN(S(=O)(=O)c3ccccc3)CC21` (some centres not stated), the inhibition was -2.11%. `COc1ccc(CN(CCN2CCOCC2)C(=O)c2ccc(C)cc2)cc1OC`: the inhibition was -9.63%.

With `O=C(NN1C(=O)C2C3C=CC(O3)C2C1=O)c1ccccc1` (configuration not stated), the inhibition was 1.76%. The value for `COc1cccc(CNC(=O)CNS(=O)(=O)c2ccc3nc(C)sc3c2)c1OC` was 4.07%; that for `Cc1ccc(C2CCN(C(=S)Nc3cccc(Cl)c3)C2)cc1` (configuration not stated) was 8.61%; that for `O=C(NCc1cccs1)C1CCN(S(=O)(=O)c2ccccc2[N+](=O)[O-])CC1` was 7.43%.
